Data as given in ChEMBL document CHEMBL3433997, “St. Jude Leishmania screening dataset” (2016).
Where “and” joins values, the source holds several entries; their conditions need not be identical. Identical values can stand only once.

Tests used:
Assay type in all cases: functional
[1] = biological target: Solute carrier family 2, facilitated glucose transporter member 1 (Homo sapiens) (UniProt P11166); experiment: ST_JUDE_LEISH: Cytotoxicity at 2uM final concentration against transgenic Leishmania Mexicana promastigotes LmGLUT1 that are glucose transport deficient and complemented with the human glucose transporter GLUT1. Activity is measured by DNA content using SYBR green in vitro
[2] = biological target: Hexose transporter 1 (Plasmodium falciparum) (UniProt O97467); experiment: ST_JUDE_LEISH: Cytotoxicity at 2uM final concentration against transgenic Leishmania Mexicana promastigotes LmPfHT that are glucose transport deficient and complemented with the Plasmodium falciparum hexose transporter. Activity is measured by DNA content using SYBR green in vitro
[3] = biological target: Glucose transporter (Leishmania mexicana) (UniProt O61059); experiment: ST_JUDE_LEISH: Cytotoxicity at 2uM final concentration against transgenic Leishmania Mexicana promastigotes LmGT2 that are glucose transport deficient and complemented with the L. Mexicana glucose transporter 2. Activity is measured by DNA content using SYBR green in vitro

Sequence of Solute carrier family 2, facilitated glucose transporter member 1 (Homo sapiens) (P11166 whole entry): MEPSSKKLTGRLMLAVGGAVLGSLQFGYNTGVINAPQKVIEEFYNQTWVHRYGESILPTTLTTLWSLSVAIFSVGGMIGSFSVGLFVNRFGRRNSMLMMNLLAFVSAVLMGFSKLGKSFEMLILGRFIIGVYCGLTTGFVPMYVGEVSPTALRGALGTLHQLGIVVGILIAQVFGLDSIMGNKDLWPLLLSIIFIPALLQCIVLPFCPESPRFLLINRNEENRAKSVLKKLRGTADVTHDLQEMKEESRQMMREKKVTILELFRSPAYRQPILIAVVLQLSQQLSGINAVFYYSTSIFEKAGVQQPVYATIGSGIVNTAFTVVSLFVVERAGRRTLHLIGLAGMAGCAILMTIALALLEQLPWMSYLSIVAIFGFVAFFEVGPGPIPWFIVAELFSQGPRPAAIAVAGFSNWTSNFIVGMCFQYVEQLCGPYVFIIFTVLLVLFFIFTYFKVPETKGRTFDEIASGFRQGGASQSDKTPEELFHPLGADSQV

CC[C@H]1CN2CC[C@H]1C[C@H]2[C@H](O)c1cc(-c2cccc(F)c2)nc2ccc(OC)cc12
inhibition [1]: 8.98% | inhibition [2]: 7.25% | inhibition [3]: 5.44%

O=C(NC1CCC(CN2CCC(c3c[nH]c4ccccc34)CC2)CC1)c1cc(-c2ccc(F)cc2F)ccc1O (stereo not given)
inhibition [1]: 0.76% | inhibition [2]: 0.13% | inhibition [3]: 0.42%

CC(Cc1ccc(OCCOc2ccccc2)cc1)NCC(O)c1cccc(C(F)(F)F)c1 (stereo not given)
inhibition [1]: 1.79% | inhibition [2]: 3.83% | inhibition [3]: 4.17%

C=C[C@H]1CN2CC[C@H]1C[C@H]2[C@H](O)c1cc(-c2ccc(Cl)cc2)nc2ccc(OC)cc12
inhibition [1]: 1.16% | inhibition [2]: 1.72% | inhibition [3]: 1.31%

c1ccc2c(NCCCCCCNc3c4ccccc4nc4ccccc34)c3ccccc3nc2c1
inhibition [1]: 5.54% | inhibition [2]: 6.29% | inhibition [3]: 4.31%

O=C(NC1CCC(CN2CCC(c3c[nH]c4ccccc34)CC2)CC1)c1cc(-c2ccccc2)c(C(F)(F)F)s1 (stereo not given)
inhibition [1]: 11.2% | inhibition [2]: 14.7% | inhibition [3]: 6.95%

CC(C)C[C@H](Nc1ccc(C#N)c2ccccc12)C(=O)N[C@@H]1CCCc2ccccc21
inhibition [1]: 3.96% | inhibition [2]: 1.88% | inhibition [3]: 1.15%

CC[C@H]1CN2CC[C@H]1C[C@H]2[C@H](OC(=O)c1ccccc1)c1cc(C#N)nc2ccc(OC)cc12
inhibition [1]: 1.81% | inhibition [2]: -0.58% | inhibition [3]: 0.6%

O=C(/C=C/c1cccc2ccccc12)NC1CCC(CN2CCC(c3c[nH]c4ccccc34)CC2)CC1 (stereo not given)
inhibition [1]: 1.25% and 2.48% | inhibition [2]: 0.21% and 2.66% | inhibition [3]: -2.33% and 1.25%

O=C(/C=C/c1ccc(Cl)c(Cl)c1)NCC1CCC(N2CCC(c3c[nH]c4ccccc34)CC2)CC1 (stereo not given)
inhibition [1]: 5.53% | inhibition [2]: 11.2% | inhibition [3]: 0.18%

CCCCCCCn1c(=O)c(C(=O)Nc2c(C)cccc2C)c(O)c2ccccc21
inhibition [1]: 2.89% | inhibition [2]: 1.98% | inhibition [3]: 3.35%

Cc1ccccc1C1=CCN(CCCN2c3ccccc3Sc3ccc(Cl)cc32)CC1
inhibition [1]: 6.62% | inhibition [2]: 5.58% | inhibition [3]: 1.49%

O=C(/C=C/c1ccc(Cl)c(Cl)c1)NC1CCC(N2CCC(c3c[nH]c4ccc(O)cc34)CC2)CC1 (stereo not given)
inhibition [1]: 1.81% | inhibition [2]: 1.52% | inhibition [3]: 2.5%

O=C(Nc1ccc(Oc2ccccc2)cc1)N1CCC(CN2CCC(c3c[nH]c4ccccc34)CC2)CC1
inhibition [1]: 1.64% | inhibition [2]: 2.58% | inhibition [3]: -1.12%

CN1CC=C(c2c[nH]c3ccc(OC(=O)c4ccccc4)cc23)C1
inhibition [1]: 0.69% | inhibition [2]: 0.43% | inhibition [3]: 1%

Cc1cccc(C(=O)Nc2ccnc(N(C)C3CCN(CC(C)C)CC3)c2)c1
inhibition [1]: -0.27% | inhibition [2]: 0.85% | inhibition [3]: 0%

FC(F)(F)c1ccc(NC(=S)NC2CCC(CN3CCC(c4c[nH]c5ccccc45)CC3)CC2)cc1 (stereo not given)
inhibition [1]: 13.2% and 1.58% | inhibition [2]: 12.7% and 6.46% | inhibition [3]: 3.66% and 2.93%

Cc1ccc(C)c(C=CC(=O)NC2CCC(CN3CCC(c4c[nH]c5ccccc45)CC3)CC2)c1 (stereo not given)
inhibition [1]: 1.09% and 15% | inhibition [2]: 1.99% and 11.5% | inhibition [3]: 1.04% and 10.2%

COC(=O)c1ccc(CC(C)NCC(O)c2cccc(C(F)(F)F)c2)c(Cl)c1 (stereo not given)
inhibition [1]: 2.55% | inhibition [2]: 2.18% | inhibition [3]: 3.39%

NC(=O)CN1CC=C(c2c[nH]c3ccc(Br)cc23)CC1
inhibition [1]: -1.87% | inhibition [2]: 0.93% | inhibition [3]: 0.77%

CC[C@H]1CN2CC[C@H]1C[C@H]2[C@H](O)c1cc(-c2cccc(C)c2)nc2ccc(OC)cc12
inhibition [1]: 3.99% | inhibition [2]: 2.64% | inhibition [3]: 4.03%

CCCCCc1cc(O)c2c(c1)OC(C)(C)CC2C1=CCN(Cc2ccccc2)CC1 (stereo not given)
inhibition [1]: 2.07% | inhibition [2]: 2.23% | inhibition [3]: 2.74%

Cc1ccc(CC(C)NCC(O)c2cccc(Cl)c2)cc1F (stereo not given)
inhibition [1]: 9.84% | inhibition [2]: 9.76% | inhibition [3]: 9.69%

CC[C@H]1CN2CC[C@@H]1C[C@H]2[C@H](O)c1cc(-c2c(C)noc2C)nc2ccc(OC)cc12
inhibition [1]: 3.43% | inhibition [2]: 4.92% | inhibition [3]: 6.01%

COCCSc1ccc(CC(C)NCC(O)c2cccc(Cl)c2)cc1 (stereo not given)
inhibition [1]: 0.56% | inhibition [2]: 0.25% | inhibition [3]: 0.74%

Cc1ccc(/C=C/C(=O)NC2CCC(CN3CCC(c4c[nH]c5ccccc45)CC3)CC2)cc1 (stereo not given)
inhibition [1]: 0.19% and 4.55% | inhibition [2]: 1.12% and 3.15% | inhibition [3]: 2.44% and 0.47%

CCc1ccc(CN2CCC(CN(C(=O)c3ccccc3)c3ccc(Cl)cc3)CC2)cc1
inhibition [1]: 8.24% | inhibition [2]: 5.97% | inhibition [3]: 5.04%

CCN1CCC2(c3cccc(OC)c3)Cc3nc4ccccc4c(-c4ccccc4)c3CC2C1 (stereo not given)
inhibition [1]: 3.21% | inhibition [2]: 1.3% | inhibition [3]: 2.12%

NC1=NC2(CCCC2)N(c2ccc(Cl)cc2)C(N)=N1
inhibition [1]: 3.05% | inhibition [2]: 4.23% | inhibition [3]: 3.83%

CC[C@H]1CN2CC[C@@H]1C[C@H]2[C@H](O)c1cc(N2CCC(C)CC2)nc2ccc(OC)cc12
inhibition [1]: 7.8% | inhibition [2]: 9.59% | inhibition [3]: 5.06%

O=C(c1cccs1)N(Cc1cccc(-c2ccc(CNC3CCCC3)cc2)c1)C1CCN(Cc2ccccc2)CC1
inhibition [1]: 10.1% | inhibition [2]: 10% | inhibition [3]: 9.21%

CC(Cc1ccc(NC(=O)[C@@H](C)NCCc2cccc(Cl)c2)cc1)NCCc1cccc(Cl)c1 (stereo not given in full)
inhibition [1]: 0.67% | inhibition [2]: 2.55% | inhibition [3]: 2.1%

CCOC(C(=O)OCC1CCCN(C)C1)(c1ccccc1)c1ccccc1 (stereo not given)
inhibition [1]: 4.97% | inhibition [2]: 4.46% | inhibition [3]: 5.83%

O=C(NC1CCC(CN2CCC(c3c[nH]c4ccccc34)CC2)CC1)c1cnn(-c2ccccc2)c1-c1ccccc1Cl (stereo not given)
inhibition [1]: 4.74% | inhibition [2]: 10.3% | inhibition [3]: 3.95%

CC[C@H]1CN2CC[C@@H]1C[C@H]2[C@H](O)c1cc(N2CCC(N3CCCCC3)CC2)nc2ccc(OC)cc12
inhibition [1]: 1.26% | inhibition [2]: 4.69% | inhibition [3]: -0.04%
